The source of these data is PubChem BioAssay (NCATS).

Results filed as inconclusive are left out. A call without a number means that no potency is given here. Activity calls are given as the source filed them. Calls follow the shape of the dose curve; as a rule, active = well fitted inhibition curve with a large enough effect; inconclusive = small, poorly fitted or top-dose-only effect; inactive = flat fitted curve, though single readings scatter.

The test system of the assay is Zika virus NS2B-NS3 protease. As to the kind of experiment: Primary screen GU AMC qHTS for Zika virus inhibitors (AID 1347154). Also: nearly all actives have a fitted effect of over 70% in size. As to conditions: Zika NS2B-NS3 unlinked protease, AMC fluorogenic substrate; series mostly up to 54.1 µM. In outline:
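Unlinked Zika NS2B hydrophilic domain–NS3 protease complex at 25 nM in 10 mM Tris-HCl pH 8.0, 0.01% Tween 20, with an AMC peptide substrate. Fluorescence change (340/450 nm) over 15 min at room temperature, normalized to controls, fitted to 4-parameter Hill.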
In general terms: In qHTS, concentration-response curves come from the screen itself.
Regarding `CC(C)(Oc1ccc(Cl)cc1)C(=O)O`, the Potency result was “inactive”.

Consider `CCN(CC)C(=O)N1CCN(C)CC1`, for which the Potency entry is “inactive”.

In the case of `CCOc1ccc(Cc2nccc3cc(OCC)c(OCC)cc23)cc1OCC`, the Potency entry was “inactive”.

With `C[C@]12CC[C@@H]3c4ccc(O)cc4CC[C@H]3[C@@H]1C[C@@H](O)[C@@H]2O`, the Potency entry is “inactive”.

As to `N[C@@H](CCC(=O)N[C@@H](CS)C(=O)NCC(=O)O)C(=O)O`, the Potency result is “inactive”.

For `CCCCc1nc(Cl)c(CO)n1Cc1ccc(-c2ccccc2-c2nn[nH]n2)cc1`, the Potency entry is “inactive”.

For the compound `C=C1C(=C/C=C2\CCC[C@]3(C)[C@@H]([C@H](C)/C=C/[C@@H](O)C4CC4)CC[C@@H]23)C[C@@H](O)C[C@@H]1O`, the Potency entry is “inactive”.

As to `COc1cc2c(cc1OC)C(=O)C(CC1CCN(Cc3ccccc3)CC1)C2` (centres undefined), the Potency entry is “inactive”.

Regarding `CCCCCCCCCCCCCCCC[N+](C)(C)CC`, the Potency entry was “inactive”.

With `CN(C)CC/C=C1/c2ccccc2COc2ccc(CC(=O)O)cc21`, the Potency entry is “inactive”.

`Oc1ccc(O)cc1`: the Potency entry is “inactive”.

Turning to `CC[C@@H](CO)NCCN[C@@H](CC)CO`, the Potency result is “inactive”.

Turning to `Cc1c(C)n(CCN(C)C)c2ccc(C(=O)OCCN(C)C)cc12`, the Potency entry is “inactive”.

Take `O=C(CCCN1CCC(O)(c2ccc(Br)cc2)CC1)c1ccc(F)cc1`: the Potency result is “inactive”.

Consider `C[C@]12C=CC(=O)C=C1[C@@H](F)C[C@@H]1[C@@H]2[C@@H](O)C[C@@]2(C)[C@H]1CC[C@]2(O)C(=O)CO`, for which the Potency entry was “inactive”.

For `CN1CCN(CCCN2c3ccccc3Sc3ccc(S(=O)(=O)N(C)C)cc32)CC1`, the Potency result was “inactive”.

For `CC(=O)Oc1ccc(C(=C2CCCCC2)c2ccc(OC(C)=O)cc2)cc1`, the Potency result was “inactive”.

Consider `O=C(COc1ccc(Cl)cc1)N1CCN(Cc2ccc3c(c2)OCO3)CC1`, for which the Potency result was “inactive”.

On to `COc1ccc(OC)c(C(O)CNC(=O)CN)c1` (centres undefined), for which the Potency entry was “inactive”.

For the compound `C#C[C@]1(O)CC[C@H]2[C@@H]3CCC4=CC(=O)CC[C@@H]4[C@H]3CC[C@@]21C`, the Potency result was “inactive”.

As for `O=C(Nc1ccc(Cl)c(Cl)c1)C1CC1`, the Potency entry is “inactive”.

For `CCCCOc1ccc(C(=O)CCN2CCCCC2)cc1`, the Potency result is “inactive”.

For the compound `COc1cc(OC)cc(OC)c1`, the Potency result is “inactive”.

Turning to `COc1cc2c(cc1OC)C(C(C(=O)N(CCc1ccc(OC)c(OC)c1OC)CCc1ccc(OC)c(OC)c1OC)c1ccccc1)=NCC2` (centres undefined), the Potency result is “inactive”.

Take `CCCCC1=NC2(CCCC2)C(=O)N1Cc1ccc(-c2ccccc2-c2nn[nH]n2)cc1`: the Potency entry is “inactive”.

As to `CCC(=O)c1c(O)cc(O)cc1O`, the Potency result is “inactive”.

For the compound `NC[C@H]1O[C@H](O[C@H]2[C@H](O[C@@H]3O[C@H](CO)[C@@H](O)[C@H]3O)C(O)[C@H](N)C[C@@H]2N)[C@H](N)[C@@H](O)[C@@H]1O` (some centres undefined), the activity change, negative = inhibition is -1.02% [at 6.83 µM] (inactive).

In the case of `O=C(N/N=C/c1ccccc1O)c1ccncc1`, the Potency entry is “inactive”.

Take `COc1c2occc2c(OC)c2c(=O)cc(C)oc12`: the Potency result was “inactive”.

Turning to `C=C1C[C@H]2[C@@H]3C=C(C)C4=CC(=O)CC[C@]4(C)[C@H]3CC[C@]2(C)[C@@]1(OC(C)=O)C(C)=O`, the Potency entry is “inactive”.

For the compound `COc1ccc(CCN2CCC(Nc3nc4ccccc4n3Cc3ccc(F)cc3)CC2)cc1`, the Potency result was “inactive”.

Consider `CN(C)CC/C=C1\c2ccccc2Sc2ccc(Cl)cc21`, for which the Potency result is “inactive”.

Regarding `Cc1onc(-c2c(Cl)cccc2Cl)c1C(=O)N[C@@H]1C(=O)N2[C@@H]1SC(C)(C)[C@@H]2C(=O)O`, the Potency entry is “inactive”.

On to `CC(C)NC[C@@H](O)COc1cccc2ccccc12`, for which the Potency entry was “inactive”.

With `CCCCOc1ccc(OCCCN2CCOCC2)cc1`, the Potency result is “inactive”.

`C[C@]12CC[C@H]3[C@@H](CCC4=CC(=O)CC[C@@]43C)[C@@H]1CC[C@@H]2C(=O)CO`: the Potency result is “inactive”.

For `OC(CCN1CCCCC1)(c1ccccc1)c1ccccc1`, the Potency result was “inactive”.

Turning to `CC(O)(P(=O)(O)O)P(=O)(O)O`, the Potency result was “inactive”.

Turning to `CCCOC(C(=O)OC1CCN(C)CC1)(c1ccccc1)c1ccccc1`, the Potency result was “inactive”.
